PubChem BioAssay (Tox21)
Values without a mark were called inactive. Records with an inconclusive call do not appear. A call without a number means that no potency is given here. Active and inactive are the calls of the source. Unless noted, the call rests on the fitted dose curve; in most records, active means well fitted curve in the direction sought with a large enough effect in the repeat runs; inconclusive means weak or mixed curves; inactive means no such curve, though single readings can be large; an effect the other way counts as inactive or inconclusive.

Columns and labels:
[1] = qHTS assay to identify small molecule HDAC inhibitors (AID 1259364); further: top concentration of the series differs between compounds; nearly all actives have a fitted effect of over 45% in size
Summary of the method: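 Luminescence read after 30 min room-temperature HDAC-Glo incubation measures cellular class I/II HDAC activity. Compounds were applied for 2 hr at 37 C to HCT-116 wild-type cells seeded the day before.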

[2] = qHTS assay to identify small molecule HDAC inhibitors - cell viability counter screen (AID 1259365); further: series mostly up to about 92 µM; nearly all actives have a fitted effect of over 50% in size
Summary of the method: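 Wild-type HCT-116 cells, 1,500/well, cultured overnight, then compound-treated 2 h at 37 C. Viability measured as ATP luminescence with CellTiter-Glo after 30 min at room temperature.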

[3] = qHTS assay to identify small molecule agonists of the sonic hedgehog signaling (Shh) pathway - cell viability counter screen (AID 1259366); further: nearly all actives have a fitted effect of over 50% in size
Summary of the method: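 NIH/3T3-derived Gli1-Luc reporter cells, 2,000 per well, received compound after 4 h and were treated about 23 h at 37C. Viability measured in the same wells by CellTiter-Fluor fluorescence after 1 h.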

[4] = qHTS assay to identify small molecule antagonists of the sonic hedgehog signaling (Shh) pathway - cell viability counter screen (AID 1259367); further: nearly all actives have a fitted effect of over 55% in size
Summary of the method: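 Cytotoxicity was assessed in parallel with Shh reporter activity by measuring live-cell protease fluorescence (CellTiter-Fluor) in NIH/3T3 cells stably carrying Gli1-Luc, treated with compound under conditioned medium stimulation for 23 hr plus 1 hr reagent incubation.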

[5] = qHTS assay to identify small molecule agonists of the sonic hedgehog signaling (Shh) pathway (AID 1259368; calls by dose curve;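 further: NIH/3T3-derived 3T3Gli1-Luc cells carrying a stable Gli1-driven firefly luciferase reporter; series mostly up to about 92 µM; nearly all actives have a fitted effect of over 15% in size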)
Summary of the method: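 Luminescence was read after 30 min at room temperature with luciferase reagent. Before that, 3T3Gli1-Luc cells (NIH/3T3 clone, stable Gli1-Luc reporter; 2,000/well) were exposed to compounds for 24 hr at 37C, 5% CO2, compounds being added 4 hr post-plating.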

[6] = qHTS assay to identify small molecule antagonists of the sonic hedgehog signaling (Shh) pathway (AID 1259369; calls by dose curve; further: nearly all actives have a fitted effect of over 45% in size)
Summary of the method: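 Antagonist mode: compound added to 3T3 Gli1-Luc cells followed by conditioned-medium stimulation, 24 h at 37 C, 5% CO2. Inhibition taken as loss of Gli1-driven luciferase luminescence.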

[7] = target: Estrogen receptor beta (Homo sapiens) (UniProt Q92731); assay: qHTS assay to identify small molecule agonists of the estrogen receptor beta (ER-beta) signaling pathway (AID 1259377; active means well fitted activation curve with a large enough effect in the signal ratio in the repeat runs, not every such curve was filed as active; the % refers to the signal ratio)
Chain of Estrogen receptor beta (Homo sapiens) (Q92731 whole entry, looked up): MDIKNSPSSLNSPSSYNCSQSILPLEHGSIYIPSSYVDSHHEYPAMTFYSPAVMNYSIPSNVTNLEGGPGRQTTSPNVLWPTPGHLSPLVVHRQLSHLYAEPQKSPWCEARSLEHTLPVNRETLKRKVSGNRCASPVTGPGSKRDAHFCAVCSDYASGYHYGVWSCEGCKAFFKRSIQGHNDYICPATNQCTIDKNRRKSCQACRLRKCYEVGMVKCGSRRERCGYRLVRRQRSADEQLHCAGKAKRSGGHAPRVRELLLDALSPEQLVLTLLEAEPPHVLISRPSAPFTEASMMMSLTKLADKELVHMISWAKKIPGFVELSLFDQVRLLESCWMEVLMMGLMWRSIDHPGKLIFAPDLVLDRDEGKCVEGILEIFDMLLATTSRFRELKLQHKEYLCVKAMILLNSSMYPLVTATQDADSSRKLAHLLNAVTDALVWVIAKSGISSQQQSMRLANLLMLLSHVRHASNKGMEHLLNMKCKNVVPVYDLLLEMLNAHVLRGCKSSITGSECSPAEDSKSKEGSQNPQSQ
Summary of the method: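 ER-beta-UAS-bla HEK293T cells in medium with 2% charcoal-stripped FBS were exposed to compounds for 16 h at 37C. Beta-lactamase reporter activity was read as fluorescence after 2 h with LiveBLAzer B/G FRET substrate at room temperature.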

[8] = target: Estrogen receptor beta (Homo sapiens) (UniProt Q92731); assay: qHTS assay to identify small molecule antagonists of the estrogen receptor beta (ER-beta) signaling pathway (AID 1259378; active means well fitted inhibition curve with a large enough effect in the signal ratio in the repeat runs, not every such curve was filed as active; the % refers to the signal ratio)
Summary of the method: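 ER-beta-UAS-bla HEK293T (GripTite) cells in 2% charcoal-stripped FBS medium were preincubated 6 hr at 37C, dosed with compound, then stimulated with 1 nM E2 (final) for 16 hr; beta-lactamase reporter read by B/G FRET fluorescence after 2 hr substrate loading.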

[9] = qHTS assay to identify small molecule agonists of the androgen receptor (AR) signaling pathway in the presence of an antagonist - cell viability counter screen (AID 1259379);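 further: MDA-kb2 human breast cancer cells carrying an MMTV luciferase reporter; series mostly up to about 92 µM; nearly all actives have a fitted effect of over 25% in size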
Summary of the method: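 Cytotoxicity counter-screen run in the same wells as the nilutamide-challenged (3.0 µM final) AR agonist assay in MDA-kb2 cells. Compounds tested at 15 concentrations for 16 h, 37 °C without CO2; CellTiter-Fluor fluorescence read.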

[10] = qHTS assay to identify small molecule agonists of the estrogen receptor beta (ER-beta) signaling pathway - cell viability counter screen (AID 1259380); further: nearly all actives have a fitted effect of over 30% in size
Summary of the method: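 Cell viability counter screen: CellTiter-Glo luminescence (30 min, room temperature) measured in the same wells as the beta-lactamase readout, after 16 hr compound exposure at 37C of ER-beta-bla HEK293T cells in 2% charcoal-stripped FBS medium.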

[11] = qHTS assay to identify small molecule antagonists of the estrogen receptor beta (ER-beta) signaling pathway - cell viability counter screen (AID 1259382); further: series mostly up to about 92 µM; nearly all actives have a fitted effect of over 55% in size
Summary of the method: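 Cytotoxicity was measured in the same wells by CellTiter-Glo luminescence after 30 min at room temperature. Cells were ER-beta-bla HEK293T in charcoal-stripped serum, given compound together with 1 nM E2 and incubated 16 h at 37C.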

[12] = target: Estrogen receptor (Homo sapiens) (UniProt P03372); assay: qHTS assay to identify small molecule agonists of the estrogen receptor alpha (ER-alpha) signaling pathway in the presence of an antagonist (AID 1259383; calls by dose curve; further: top concentration of the series differs between compounds; nearly all actives have a fitted effect of over 15% in size)
Chain of Estrogen receptor (Homo sapiens) (P03372 whole entry, looked up): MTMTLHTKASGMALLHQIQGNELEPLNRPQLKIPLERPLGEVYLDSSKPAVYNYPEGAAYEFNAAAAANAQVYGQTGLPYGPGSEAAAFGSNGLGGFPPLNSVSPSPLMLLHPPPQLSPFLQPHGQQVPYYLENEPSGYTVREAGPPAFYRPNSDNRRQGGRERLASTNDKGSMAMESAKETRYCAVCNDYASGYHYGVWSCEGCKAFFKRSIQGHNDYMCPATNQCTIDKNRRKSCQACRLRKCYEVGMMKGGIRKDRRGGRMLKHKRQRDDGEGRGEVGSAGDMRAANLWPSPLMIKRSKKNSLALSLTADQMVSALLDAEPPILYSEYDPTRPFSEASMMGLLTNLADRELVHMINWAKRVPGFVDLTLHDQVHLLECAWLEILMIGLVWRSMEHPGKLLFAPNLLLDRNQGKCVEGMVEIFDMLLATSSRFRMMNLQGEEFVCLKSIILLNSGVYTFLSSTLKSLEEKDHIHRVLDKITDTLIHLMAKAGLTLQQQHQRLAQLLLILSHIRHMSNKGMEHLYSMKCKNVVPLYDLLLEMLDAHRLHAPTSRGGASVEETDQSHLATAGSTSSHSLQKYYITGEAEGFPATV
Summary of the method: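 Agonist-mode confirmation run in the presence of 10.0nM (final) ICI-182,780 antagonist. The reporter was ERE-driven luciferase in VM7Luc4E2 cells, grown in charcoal-stripped serum. Cells were exposed to 15-concentration compound series for 22hr, then ONE-Glo luminescence was read.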

[13] = qHTS assay to identify small molecule agonists or antagonists of the thyroid stimulating hormone receptor (TSHR) signaling pathway - wild type cell line counter screen (AID 1259384; calls by dose curve)
Summary of the method: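 Wild-type HEK293 cells were plated 18 h at 37 C/5% CO2, pin-dosed with compound plus Ro20-1724 medium, held 30 min at room temperature, then given cAMP-d2 and anti-cAMP-cryptate; fluorescence was read after 1 h. Fifteen concentrations, triplicate.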

[14] = target: Thyrotropin receptor (Homo sapiens) (UniProt P16473); assay: qHTS assay to identify small molecule antagonists of the thyroid stimulating hormone receptor (TSHR) signaling pathway (AID 1259385; calls by dose curve; further: nearly all actives have a fitted effect of over 20% in size)
Chain of Thyrotropin receptor (Homo sapiens) (P16473 whole entry, looked up): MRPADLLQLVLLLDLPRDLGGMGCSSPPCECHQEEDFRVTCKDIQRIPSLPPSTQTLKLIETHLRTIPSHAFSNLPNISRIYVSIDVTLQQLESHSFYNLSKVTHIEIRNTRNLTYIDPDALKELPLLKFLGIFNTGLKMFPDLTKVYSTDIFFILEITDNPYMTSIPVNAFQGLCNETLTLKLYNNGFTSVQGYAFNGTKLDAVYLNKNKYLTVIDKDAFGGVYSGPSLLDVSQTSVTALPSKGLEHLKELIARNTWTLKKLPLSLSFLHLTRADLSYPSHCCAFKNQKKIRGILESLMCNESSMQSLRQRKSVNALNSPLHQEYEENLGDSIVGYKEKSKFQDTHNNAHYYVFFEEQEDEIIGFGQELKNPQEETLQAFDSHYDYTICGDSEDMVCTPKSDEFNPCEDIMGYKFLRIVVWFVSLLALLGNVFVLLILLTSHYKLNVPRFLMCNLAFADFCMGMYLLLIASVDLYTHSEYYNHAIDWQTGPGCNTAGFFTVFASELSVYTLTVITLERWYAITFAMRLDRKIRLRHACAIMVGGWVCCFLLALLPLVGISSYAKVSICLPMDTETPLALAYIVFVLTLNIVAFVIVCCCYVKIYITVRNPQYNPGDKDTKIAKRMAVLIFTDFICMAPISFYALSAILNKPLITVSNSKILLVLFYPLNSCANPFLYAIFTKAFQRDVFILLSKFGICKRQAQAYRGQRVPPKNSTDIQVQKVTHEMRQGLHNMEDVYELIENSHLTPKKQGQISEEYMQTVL
Summary of the method: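 TSHR-HEK293 cells were plated and held 18 h at 37C/5% CO2, then given compound plus Ro20-1724 and stimulated with TSH at 1.5 ng/mL final. After 30 min at room temperature, cAMP was detected with cAMP-d2/anti-cAMP-cryptate (1 h) by fluorescence.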

[15] = qHTS assay to identify small molecule agonists of the estrogen receptor alpha (ER-alpha) signaling pathway in the presence of an antagonist - cell viability counter screen (AID 1259386); further: series mostly up to about 92 µM; nearly all actives have a fitted effect of over 30% in size
Summary of the method: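 Compounds tested at 15 concentrations for 22 h at 37C alongside 10.0nM (final) ICI-182,780 antagonist, in VM7Luc4E2 cells grown in phenol red-free, charcoal-stripped medium. Viability read by CellTiter-Fluor fluorescence after 1 h reagent incubation.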

[16] = target: Progesterone receptor (Homo sapiens) (UniProt P06401); assay: qHTS assay to identify small molecule agonists of the progesterone receptor (PR) signaling pathway (AID 1346784; calls by dose curve; further: nearly all actives have a fitted effect of over 30% in size; further: potency means the concentration at half of the fitted maximal effect)
Chain of Progesterone receptor (Homo sapiens) (P06401 whole entry, looked up): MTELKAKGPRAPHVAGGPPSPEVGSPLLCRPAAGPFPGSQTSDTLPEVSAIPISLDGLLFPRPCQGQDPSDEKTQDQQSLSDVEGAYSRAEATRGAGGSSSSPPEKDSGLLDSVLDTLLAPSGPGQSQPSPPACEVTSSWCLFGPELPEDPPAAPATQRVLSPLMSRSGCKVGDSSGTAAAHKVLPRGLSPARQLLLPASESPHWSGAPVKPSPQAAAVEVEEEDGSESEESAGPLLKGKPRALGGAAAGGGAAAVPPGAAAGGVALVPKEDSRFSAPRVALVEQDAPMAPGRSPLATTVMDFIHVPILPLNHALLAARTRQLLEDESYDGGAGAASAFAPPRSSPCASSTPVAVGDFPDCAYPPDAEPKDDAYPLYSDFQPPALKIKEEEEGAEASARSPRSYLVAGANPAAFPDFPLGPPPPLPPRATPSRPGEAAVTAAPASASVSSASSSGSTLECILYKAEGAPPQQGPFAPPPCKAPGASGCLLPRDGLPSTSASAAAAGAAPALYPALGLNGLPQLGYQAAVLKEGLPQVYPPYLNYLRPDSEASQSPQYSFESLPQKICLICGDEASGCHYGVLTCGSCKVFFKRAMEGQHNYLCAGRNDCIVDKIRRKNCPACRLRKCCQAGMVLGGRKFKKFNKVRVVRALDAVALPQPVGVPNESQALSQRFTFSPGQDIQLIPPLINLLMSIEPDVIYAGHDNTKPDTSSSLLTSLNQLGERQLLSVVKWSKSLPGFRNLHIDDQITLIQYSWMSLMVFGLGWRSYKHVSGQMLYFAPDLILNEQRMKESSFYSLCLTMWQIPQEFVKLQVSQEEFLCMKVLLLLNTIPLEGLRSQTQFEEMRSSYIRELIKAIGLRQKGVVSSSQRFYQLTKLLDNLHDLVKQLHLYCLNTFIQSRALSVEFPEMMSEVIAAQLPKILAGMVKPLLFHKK
Summary of the method: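 PR-UAS-bla HEK 293T cells (beta-lactamase reporter under UAS) in 2% charcoal-stripped FBS, dosed with 23 nL compound after 6 hr, incubated 16hr at 37C. LiveBLAzer B/G FRET substrate added, fluorescence read after 2 hours.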

[17] = target: Progesterone receptor (Homo sapiens) (UniProt P06401); assay: qHTS assay to identify small molecule antagonists of the progesterone receptor (PR) signaling pathway (AID 1346795; active means well fitted inhibition curve with a large enough effect in the signal ratio in the repeat runs, not every such curve was filed as active; the % refers to the signal ratio)
Summary of the method: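 PR-UAS-bla HEK293T cells with beta-lactamase reporter under UAS control, in 2% charcoal-stripped FBS, treated with compounds plus 1 nM promegestone (R5020, final) for 16 hr at 37C. Read-out: FRET beta-lactamase substrate fluorescence after 2 hr at room temperature.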

[18] = qHTS assay to identify small molecule antagonists of the progesterone receptor (PR) signaling pathway - cell viability counter screen (AID 1346798); further: series mostly up to about 92 µM; nearly all actives have a fitted effect of over 50% in size
Summary of the method: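 PR-UAS-bla HEK293T cells, 3,000/well in 2% charcoal-stripped FBS medium, dosed with compounds plus R5020 agonist and incubated 16 h at 37C. Viability then measured in the same wells by CellTiter-Glo luminescence after 30 min at RT.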

[19] = qHTS assay to identify small molecule agonists of the progesterone receptor (PR) signaling pathway - cell viability counter screen (AID 1346799; calls by dose curve; further: nearly all actives have a fitted effect of over 45% in size)
Summary of the method: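 Counter screen in the PR-UAS-bla HEK293T wells (2% charcoal-stripped FBS, 16 h compound exposure at 37 C) after the bla read. CellTiter-Glo added, 30 min at room temperature, luminescence read as cell viability.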

[20] = qHTS assay to identify small molecule antagonists of the TGF-beta/Smad signaling pathway - cell viability counter screen (AID 1346824); further: nearly all actives have a fitted effect of over 50% in size
Summary of the method: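 SBE-bla HEK 293T cells were plated overnight at 37 C, then given compounds in DMSO plus TGF-beta1 (added as 0.25 ng/mL solution) for 5 hr. After the bla read, CellTiter-Glo was added to the same wells and luminescence read after 30 min at room temperature.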

SMILES	Potency [1]	outcome [2]	Potency [3]	Potency [4]	outcome [5]	Potency [6]	Potency [7]	outcome [8]	Potency [9]	outcome [10]	outcome [11]	outcome [12]	outcome [13]	outcome [14]	Potency [15]	Potency [16]	Potency [17]	Potency [18]	Potency [19]	outcome [20]
COCC(=O)Nc1c(I)c(C(=O)NCC(O)CO)c(I)c(C(=O)N(C)CC(O)CO)c1I (stereo not given)	inactive	inactive	inactive	inactive	inactive	inactive	inactive	inactive	inactive	inactive	inactive	inactive	inactive	inactive	inactive	inactive	inactive	inactive	inactive	inactive
CC(=O)OC(C)c1ccccc1 (stereo not given)	inactive	inactive	inactive	inactive	inactive	inactive	inactive	inactive	inactive	inactive	inactive	inactive	inactive	inactive	inactive	–	inactive	–	inactive	inactive
CCCCCN(CCCOC)C(=O)C(CCC(=O)O)NC(=O)c1ccc(Cl)c(Cl)c1 (stereo not given)	inactive	inactive	inactive	inactive	inactive	inactive	inactive	inactive	inactive	inactive	inactive	inactive	–	–	inactive	inactive	inactive	–	–	–
FC(F)(F)/C(=N\OCC1OCCO1)c1ccc(Cl)cc1	inactive	inactive	inactive	inactive	inactive	inactive	inactive	inactive	inactive	inactive	inactive	inactive	inactive	inactive	inactive	–	inactive	inactive	inactive	inactive
COC(/C=C(\C)CCC=C(C)C)OC	inactive	inactive	inactive	inactive	inactive	inactive	inactive	inactive	inactive	inactive	inactive	inactive	inactive	inactive	inactive	–	inactive	inactive	–	inactive
CC1=CC[C@H](CC=O)C1(C)C	inactive	inactive	inactive	inactive	inactive	inactive	inactive	inactive	inactive	inactive	inactive	inactive	inactive	inactive	inactive	–	inactive	inactive	inactive	inactive
CC(C)C(=O)Nc1cccc(C(F)(F)F)c1	inactive	inactive	inactive	inactive	inactive	inactive	inactive	inactive	inactive	inactive	inactive	inactive	–	–	inactive	inactive	inactive	inactive	inactive	inactive
CCCCCCCCC(=O)OCC	inactive	inactive	inactive	inactive	inactive	inactive	inactive	inactive	inactive	inactive	inactive	inactive	–	inactive	inactive	–	inactive	inactive	inactive	inactive
CCCOC(=O)CCCCC(=O)OCCC	inactive	inactive	inactive	inactive	inactive	inactive	inactive	inactive	inactive	inactive	inactive	inactive	inactive	inactive	inactive	inactive	inactive	inactive	inactive	inactive
CC(=O)c1ccc2c(c1)CCCC2	inactive	inactive	inactive	inactive	inactive	inactive	inactive	inactive	inactive	inactive	inactive	inactive	inactive	inactive	inactive	–	inactive	inactive	inactive	inactive
CCN1CN(CC)CN(CC)C1	inactive	inactive	inactive	inactive	inactive	inactive	inactive	inactive	inactive	inactive	inactive	inactive	inactive	inactive	inactive	inactive	inactive	–	inactive	inactive
CCCO	inactive	inactive	inactive	inactive	inactive	inactive	inactive	inactive	inactive	inactive	inactive	inactive	–	–	inactive	inactive	inactive	inactive	inactive	inactive
CCOC(=O)C(=O)c1csc(NC=O)n1	inactive	inactive	inactive	inactive	inactive	inactive	inactive	inactive	inactive	inactive	inactive	inactive	inactive	inactive	inactive	–	–	inactive	inactive	–
CCCCC(CC)COC(=O)c1ccccc1 (stereo not given)	inactive	inactive	inactive	inactive	inactive	inactive	inactive	inactive	inactive	inactive	inactive	inactive	inactive	inactive	inactive	inactive	inactive	inactive	inactive	inactive
O=C1OC(=O)c2ccccc21	inactive	inactive	inactive	inactive	inactive	inactive	inactive	inactive	inactive	inactive	inactive	inactive	inactive	inactive	inactive	60.8 µM (active)	inactive	–	–	inactive
Nc1ccc(S(=O)(=O)Nc2ccccn2)cc1	inactive	inactive	inactive	inactive	inactive	inactive	inactive	inactive	inactive	inactive	inactive	inactive	–	inactive	inactive	inactive	inactive	inactive	inactive	inactive
